Screening data (PubChem)
Compounds with a hit are over-represented: about 5.4% of the library has one in this group of screens.
HPGD block = inhibitors of human 15-hydroxyprostaglandin dehydrogenase (HPGD). Potency, µM, for inactives: top-dose activity change, negative = inhibition, actives largely listed as inhibitors. purified HPGD, NADH fluorescence kinetic, PGE2 substrate. actives 4.3% (n = 150,000). P15428; active = well fitted inhibition curve with a large enough effect, not every such curve was filed as active; inconclusive = small, poorly fitted or top-dose-only effect, or another doubt; inactive = no such curve, though single readings can be large or run the other way; note: potency is the fitted concentration of half-maximal effect
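20 nM HPGD preincubated 15 min at room temperature with compound in 50 mM Tris-HCl pH 8, 0.01% Tween 20. Started with 1 mM NAD+ and 30 uM prostaglandin E2; NADH fluorescence (360/450 nm) read 5 times over 30-s intervals, last minus first.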
ALOX15B inhib = inhibitors of human 15-lipoxygenase 2 (ALOX15B) | O15296 | purified 15hLO-2, xylenol orange hydroperoxide absorbance | Potency, µM (top dose mostly 57.1 µM), for inactives: at the top dose activity change, negative = inhibition, most hits filed as inhibitors | actives 0.56% (n = 110,000); note: potency is the fitted concentration of half-maximal effect; nearly all actives have a fitted effect of over 60% in size
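Purified human 15hLO-2 (50 nM final) preincubated with compounds 15 min at room temperature in 25 mM Hepes pH 7.5, 0.01% Triton X-100, then 45 uM arachidonic acid added for 90 min; hydroperoxide detected via ferrous/xylenol orange, 573/405 nm absorbance ratio.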
PNC inhibitor = blocks assembly of the perinucleolar compartment | PC3M PTB-GFP, PNC prevalence imaging, 16 h; hits give low values | activity change (PNC), negative = inhibition, % at 10 µM | actives 3.1% (n = 140,000) | AID 2417;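 active = readout at or below -70, meaning at least 70% loss of cells showing the perinucleolar compartment, a nuclear body marking cancer cells; inconclusive = readout between -30 and a set limit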;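 note: plate controls were DMSO wells for no effect and camptothecin positive control wells for full effect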
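Compounds are pinned in duplicate onto adhered PC3M cells stably expressing GFP-tagged PTB and incubated 16 h at 37 C. Cells are then fixed, nuclei stained with Hoechst, and PNC-positive cells counted.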
IMPase Li cell = membrane-permeable IMPase blocker, potentiated with lithium. CHO-M1 cells, IP1 TR-FRET (IP-One), carbachol + lithium. Potency, µM (titrated, usually from 59.4 µM), for the others: at the top dose activity, negative = IMPase inhibition, most hits filed as inhibitors. actives 0.35% (n = 210,000);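 note: IP1 builds up when IMPase is blocked and the TR-FRET signal falls; potency is the fitted concentration of half-maximal effect; plate controls were basal vehicle for no effect and high inhibitor control for full effect; nearly all actives have a fitted effect of over 50% in size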
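Concentration–response in CHO-M1 cells, lithium-potentiated; 30 min at 37C. IP1 detected by competitive TR-FRET after 10 min lysis at RT. Hill-fitted AC50.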
IMPase cell inh = membrane-permeable compound that blocks inositol monophosphatase. inhibition (IP1 accumulation), % at 46.1 µM. CHO-M1 cells, IP1 accumulation, HTRF TR-FRET ratio. 120,000 tested, under 10 active. AID 901. P97697; active = well fitted curve in the direction sought with a large enough effect in the signal ratio, not every such curve was filed as active; inconclusive = small, poorly fitted or top-dose-only effect, or a change in a side signal; inactive = no such curve, though single readings can be large or run the other way; the % refers to the signal ratio;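 note: cells stimulated with carbachol in lithium chloride buffer; plate controls were DMSO basal wells for no effect and reference inhibitor wells for full effect; higher means more IMPase inhibition seen as more IP1 and lower FRET ratio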
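Seeded CHO-M1 cells were dosed with compound at up to 46 uM, stimulated with carbachol for 30 min, then lysed in IP-One detection reagents. Higher IP1 lowers the TR-FRET signal.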
ALOX12 inhib = blocks human 12-lipoxygenase activity; AID 1452; actives 0.12% (n = 150,000); purified 12-hLO, xylenol orange hydroperoxide absorbance; Potency, µM (titrated, usually from 57.1 µM), inactives show at the highest dose activity change, negative = inhibition, actives largely listed as inhibitors; P18054; note: potency is the fitted concentration of half-maximal effect; nearly all actives have a fitted effect of over 55% in size
Target sequence (P18054 whole entry, looked up): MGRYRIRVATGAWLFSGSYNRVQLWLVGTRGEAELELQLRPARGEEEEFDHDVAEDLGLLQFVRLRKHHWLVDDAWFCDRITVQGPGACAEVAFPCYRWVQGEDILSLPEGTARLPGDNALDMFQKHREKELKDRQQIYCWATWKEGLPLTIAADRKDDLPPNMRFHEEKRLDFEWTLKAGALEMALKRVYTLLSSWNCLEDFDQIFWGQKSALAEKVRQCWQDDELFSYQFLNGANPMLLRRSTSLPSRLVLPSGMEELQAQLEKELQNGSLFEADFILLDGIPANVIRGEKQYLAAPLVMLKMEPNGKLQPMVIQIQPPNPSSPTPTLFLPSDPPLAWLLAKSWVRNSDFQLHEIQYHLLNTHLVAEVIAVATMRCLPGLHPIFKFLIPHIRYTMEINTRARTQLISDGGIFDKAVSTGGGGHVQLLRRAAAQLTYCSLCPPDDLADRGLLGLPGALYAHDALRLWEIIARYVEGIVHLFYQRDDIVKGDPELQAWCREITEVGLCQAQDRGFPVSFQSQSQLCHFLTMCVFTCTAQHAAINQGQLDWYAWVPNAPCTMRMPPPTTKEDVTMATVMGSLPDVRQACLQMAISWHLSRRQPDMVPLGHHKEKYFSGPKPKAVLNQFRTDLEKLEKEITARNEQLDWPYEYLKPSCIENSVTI
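Hydroperoxide output read as Fe(III)-xylenol orange absorbance, 573-to-405 nm ratio, after 30 min reaction with 40 uM arachidonic acid. Enzyme: 150 nM purified human 12hLO, 15 min compound preincubation; 25 mM Hepes pH 7.0, room temperature.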
Numbers without * were called inactive; ? = inconclusive; . = no result shown; ! = a repeat was not active; [ ] = remark or other dose. Unless noted, calls come from the whole dose curve; as a rule, active = well fitted curve in the direction sought with a large enough effect; inconclusive = small, poorly fitted or top-dose-only effect, or another doubt; inactive = no such curve, though single readings can be large; an effect the other way counts as inactive or inconclusive. Unless noted, % is set by controls: 0 for no effect and ±100 for the full control effect.

SMILES	HPGD block	ALOX15B inhib	PNC inhibitor	IMPase Li cell	IMPase cell inh	ALOX12 inhib
COC(=O)c1ccc(NC(=O)c2ccccc2NS(C)(=O)=O)cc1	-12%	6%[2.29 µM]	-104*	2%[38.3 µM]	15	7%
OC(COc1ccccc1)CN1CCOCC1 (centres undefined)	-14%	.	-100*	1%	13	2%
O=C(Nc1nnc(-c2ccccc2F)s1)Nc1ccccc1F	.	.	.	10µM*	.	.
Cc1ccc(-c2ccc(/C=C/C(=O)c3ccccc3)o2)cc1	14µM*	.	?	3%	-5	-18%
CCCCc1nc2c(c3c1C[C@H](C)OC3)CN(C(=O)NCCCC(=O)OCC)CC2	-5%	.	.	-3%	.	-1%[11.4 µM]
C=C1C[C@@]23C[C@]1(O)CC[C@@H]2[C@]12C=C[C@@H](O)[C@](C)(C(=O)O1)[C@H]2[C@H]3C(=O)O	-9%	0%[25.6 µM]	.	-6%	1[20.6 µM]	3%[25.6 µM]
COc1ccc(/C=C/C(=O)Nc2ccc(Cl)c(Cl)c2)cc1	.	.	.	.	4	.
O=C1CC(c2ccc3c(c2)OCO3)c2cc(O)ccc2O1 (centres undefined)	40µM*	-29%[0.0915 µM]	.	31%	.	-5%[0.00818 µM]
CCOCCn1c(SCCCc2ccccc2)nc2c1c(=O)[nH]c(=O)n2C	-4%	.	?	12%	5	0%
O=C(CSC1=NC2(CCCCC2)N=C1c1ccccc1)Nc1ccc2c(c1)OCCO2	-13%	.	-23	14%	.	-3%
O=c1[nH]c(C2CCCN(S(=O)(=O)c3ccccc3)C2)nc2c1nnn2Cc1ccccc1F (centres undefined)	13µM*	.	-23	1%	-9	6%
COCC(=O)N1CCc2nc(COc3ccccc3)c3c(c2C1)CO[C@@H](C)C3	-10%	.	.	1%	.	5%[11.4 µM]
O=C(O)CCN1C(=O)/C(=C/c2ccc(-c3nc4ccccc4s3)o2)SC1=S	13µM*	?	-14	3%[38.3 µM]	5	-8%
COc1ccccc1-c1nn2c(C(F)(F)F)nnc2s1	?	10%	30	7.9µM*	-1	-5%
CN(C)CCO[C@](C)(c1ccccc1)c1ccccn1	-6%	15%[25.6 µM]	.	7%	11[20.6 µM]	2%[25.6 µM]
S=C(Nc1ccccc1)N1CCN(C(=S)Nc2ccccc2)CC1	.	.	.	3%	.	.
CC(C)c1cc(C(=O)Nc2cc(Cl)ccc2O)no1	5.6µM*	?	-5	12%[38.3 µM]	?	-8%
CCNc1sc(C(=O)c2cccs2)c(N)c1C#N	-20%	-7%	20	10%[38.3 µM]	1	-29%
Cc1ccc(-n2c(N)c(C(=O)N3CCCCC3)sc2=S)cc1	10µM*	-14%	?	8%[38.3 µM]	-4	-17%
CCC(=O)Nc1ccc(F)c(Cl)c1	1%	4%	-106*	21%[38.3 µM]	-4	2%
CCOCCCNC(=O)c1cc2c(=O)n3cccc(C)c3nc2n1C	?	-6%	-116*	8%[38.3 µM]	9	2%
Cc1ccc(C)c(OCC(=O)Nc2ccc(S(=O)(=O)Nc3onc(C)c3C)cc2)c1C	.	.	.	.	8	.
CCOC(=O)c1sc(=S)sc1SCc1cccc(C(F)(F)F)c1	28µM*	?	?	34%[38.3 µM]	10	-4%
CCCOc1ccccc1-c1nc2n[nH]nc2c(=O)[nH]1	8.9µM*	0%	.	5%	3	-3%
NC(C(=O)O)c1ccc(P(=O)(O)O)cc1 (centres undefined)	.	.	.	-3%	.	.
SMILES	HPGD block	ALOX15B inhib	PNC inhibitor	IMPase Li cell	IMPase cell inh	ALOX12 inhib
CN(C)CCCN1c2ccccc2Sc2ccc(Cl)cc21	-4%	42%	-110*!	10%	19	9%
COC(=O)c1cc(=O)n(CCc2ccc(OC)cc2)c(=Nc2ccc(F)c(Cl)c2)s1	-13%	1%	30	24%[38.3 µM]	0	-3%
c1ccc2c(c1)Sc1ccccc1-n1cnnc1-2	-24%	.	27	1%	?	-1%
CC(C)C[C@H](NC(=O)[C@H](CCCCN)NC(=O)[C@H](CCCNC(=N)N)NC(=O)[C@H](C)NC(=O)[C@H](CO)NC(=O)[C@H](CCCCN)NC(=O)[C@H](CCCNC(=N)N)NC(=O)[C@H](C)NC(=O)CNC(=O)[C@@H](NC(=O)[C@H](Cc1ccccc1)NC(=O)CNC(=O)CNC(=O)[C@@H](N)Cc1ccccc1)[C@H](C)O)C(=O)N[C@@H](C)C(=O)N[C@@H](CC(N)=O)C(=O)N[C@@H](CCC(N)=O)C(=O)O	.	.	.	3%	.	.
CC(C)c1ccc(NC(=O)C2CCCN(S(=O)(=O)c3ccc(Br)s3)C2)cc1 (centres undefined)	.	.	.	.	-3	.
OCC#CCSc1nnc(-c2ccc(Br)cc2)o1	-1%	5%	-14	-10%[38.3 µM]	1	-2%
